Experimental data as given in PubChem BioAssay (NCATS).
Records with an inconclusive call do not appear. Activity calls are given as the source filed them. The call rests on the fitted dose curve; in most records, active means well fitted curve in the direction sought with a large enough effect; inconclusive means small, poorly fitted or top-dose-only effect, or another doubt; inactive means no such curve, though single readings can be large; an effect the other way counts as inactive or inconclusive.

Key:
[1] = biological target: Calcium and integrin-binding protein 1 (Homo sapiens) (UniProt Q99828); assay: Primary qHTS for Identification of Calcium Integrin Binding Protein 1 (CIB1) Competitor (AID 1508620); details: CIB1-GST / FITC-alphaIIb peptide fluorescence polarization; series mostly up to 57.7 µM;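 further: GST tagged CIB1 binding a fluorescein labelled alphaIIb integrin peptide tracer; top concentration of the series differs between compounds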
Procedure, shortened: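 Fluorescence polarization competition: CIB1-GST (1 uM final) preincubated with compound 15 min at room temperature, then FITC-labeled alphaIIb peptide (100 nM final) added for another 15 min. Polarization read at Ex 480/Em 540.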

[2] = Primary qHTS for inhibitors of nuclear receptor binding SET domain protein 2 (NSD2) in an isogenic RCH-ACV NSD2 p.E1099K mutant (9B) (AID 1645876); details: RCH-ACV NSD2 E1099K (9B) viability, CellTiter-Glo, 72 h; series mostly up to 44.9 µM; further: nearly all actives have a fitted effect of over 70% in size
[3] = Primary qHTS for inhibitors of nuclear receptor binding SET domain protein 2 (NSD2) in an RCH-ACV wild type WT cells (2C) (AID 1645877); details: RCH-ACV (leukaemia line) NSD2 WT (2C) viability, CellTiter-Glo, 72 h; series mostly up to 44.9 µM; further: nearly all actives have a fitted effect of over 70% in size
On the % scale 0 is the no-effect control and ±100 the full control effect.

Calcium and integrin-binding protein 1 (Homo sapiens), sequence (Q99828 whole entry, looked up): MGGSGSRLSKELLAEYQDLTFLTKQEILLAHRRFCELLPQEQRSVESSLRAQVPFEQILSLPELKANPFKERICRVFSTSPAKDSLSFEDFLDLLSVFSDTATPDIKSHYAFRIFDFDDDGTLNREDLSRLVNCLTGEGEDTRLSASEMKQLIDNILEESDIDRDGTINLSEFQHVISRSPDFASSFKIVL

CC/C=C\C(O)C(O)C1=C(C)C(=O)C2(O1)C(=O)NC(OC)(C(=O)c1ccccc1)C2O (centres undefined)
inactive: Potency [1] | Potency [2] | Potency [3]

COc1c2cc(c(O[C@@H]3O[C@H](CO)[C@@H](O)[C@H](O)[C@H]3O)c1OC)CCCCC(O)CCc1ccc(O)c-2c1 (some centres undefined)
inactive: Potency [1] | Potency [2] | Potency [3]

C[C@@H]1O[C@@H](OC[C@H]2O[C@@H](OCc3ccccc3)[C@H](O)[C@@H](O)[C@@H]2O)[C@H](O)[C@H](O)[C@H]1O
inactive: Potency [1] | Potency [2] | Potency [3]

CC1(C)[C@@H]2CC=C(CO[C@@H]3O[C@H](CO[C@@H]4OC[C@H](O)[C@H](O)[C@H]4O)[C@@H](O)[C@H](O)[C@H]3O)[C@H]1C2
inactive: Potency [1] | Potency [2] | Potency [3]

C=C1CC[C@]2(C(=O)O[C@@H]3O[C@H](CO)[C@@H](O)[C@H](O)[C@H]3O)CC[C@]3(C)C(=CCC4[C@@]5(C)C[C@H](O)[C@@H](O[C@@H]6O[C@H](C(=O)O)[C@@H](O)[C@H](O)[C@H]6O)[C@](C)(C=O)C5CC[C@]43C)C2C1 (some centres undefined)
inactive: Potency [1] | activity change, negative = viability loss [2] -1.03% [at 9.23 µM] | activity change, negative = cell killing [3] -2.63% [at 9.23 µM]

COC(=O)C1=COC(OC2OC(CO)C(O)C(O)C2O)C2C(C)CC(=O)C12O (centres undefined)
inactive: Potency [1] | Potency [2] | Potency [3]

CC(=O)OC(C)C(C)(O)C(=O)O[C@@H]1CC[C@]2(C)CC(=O)C(=C(C)C)C[C@H]2[C@]1(C)OC(C)=O (some centres undefined)
inactive: Potency [1] | Potency [2] | Potency [3]

CC1=C2C[C@@]3(C)[C@@H](CCC[C@@H]3C)C[C@@]2(O)OC1=O
inactive: Potency [1] | Potency [2] | Potency [3]

CN(C)CCC[C@]1(c2ccc(F)cc2)OCc2cc(C#N)ccc21
inactive: Potency [1] | Potency [2] | Potency [3]

CC(C)(O)/C=C/C(=O)[C@](C)(O)[C@H]1[C@H](O)C[C@@]2(C)[C@@H]3CC=C4[C@@H](C=C(O[C@@H]5O[C@H](CO)[C@@H](O)[C@H](O)[C@H]5O)C(=O)C4(C)C)[C@]3(C)C(=O)C[C@]12C
inactive: Potency [1] | Potency [2] | Potency [3]

COc1cc(C(CO)C(OC2OC(CO)C(O)C(O)C2O)c2ccc(O)c(OC)c2)ccc1O (centres undefined)
inactive: Potency [1] | Potency [2] | Potency [3]

O=C(/C=C/c1ccc(O)cc1)OCC1OC(O)C(OC2OC(CO)C(O)C(O)C2O)C(O)C1O (centres undefined)
inactive: Potency [1] | Potency [2] | Potency [3]

C=C(C)C(O)COc1ccc(CC(=O)O)cc1 (centres undefined)
inactive: Potency [1] | Potency [2] | Potency [3]

C=C1CC23CC1CCC2C12OC(=O)C(C)(C(O)CC1O)C2C3C(=O)O (centres undefined)
inactive: Potency [1] | Potency [2] | Potency [3]

CC1(O)CC(O)C2C(C(=O)O)=COC(OC3OC(CO)C(O)C(O)C3OC(=O)/C=C/c3ccc(O)cc3)C21 (centres undefined)
inactive: Potency [1] | Potency [2] | Potency [3]

CC1(C)CC[C@]2(C(=O)O[C@@H]3O[C@H](CO[C@@H]4O[C@H](CO[C@@H]5O[C@H](CO)[C@H](O)[C@H](O)[C@H]5O)[C@@H](O)[C@H](O)[C@H]4O)[C@@H](O)[C@H](O[C@@H]4O[C@H](CO)[C@@H](O)[C@H](O)[C@H]4O)[C@H]3O)[C@H](O)C[C@]3(C)C(=CCC4[C@@]5(C)CC[C@H](O[C@@H]6OC[C@@H](O)[C@H](O)[C@H]6O)[C@@](C)(C(=O)O)C5CC[C@]43C)[C@@H]2C1 (some centres undefined)
inactive: activity change, negative = inhibition [1] 3.63% [at 12.4 µM] | outcome [2] inactive [at 9.23 µM] | outcome [3] inactive [at 9.23 µM]

O=C(O)c1ccc(NC(=O)[C@H](CC2CCCC2)n2cnc(C(F)(F)F)c2)nc1
inactive: Potency [1] | Potency [2] | Potency [3]

COC(=O)C(Cc1ccccc1)NC(=O)c1ccccc1 (centres undefined)
inactive: Potency [1] | Potency [2] | Potency [3]

C[C@@]1(C(=O)O)CCC[C@@]2(C)C3=CC[C@H]4C[C@@]3(CC[C@H]12)CC4(O)CO (some centres undefined)
inactive: Potency [1] | Potency [2] | Potency [3]

C[C@@H]1O[C@@H](O[C@@H]2[C@@H](O)[C@H](O[C@@H]3[C@@H](O)[C@@H](O)[C@H](O[C@H]4[C@H](OC(=O)[C@]56CCC(C)(C)C[C@H]5C5=CCC7[C@@]8(C)C[C@H](O)[C@H](O[C@@H]9O[C@H](C(=O)O)[C@@H](O)[C@H](O)[C@H]9O)[C@@](C)(CO)C8[C@H](O)C[C@@]7(C)[C@]5(C)C[C@H]6O)O[C@@H](CO)[C@@H]4O)O[C@H]3C)OC[C@H]2O)[C@H](O)[C@H](O)[C@H]1O (some centres undefined)
inactive: activity change, negative = inhibition [1] 0.349% [at 12.4 µM] | activity change, negative = viability loss [2] -3.74% [at 9.23 µM] | activity change, negative = cell killing [3] -10.6% [at 9.23 µM]

COc1c(O)cc2c(c1O)C(=O)O[C@H](C)[C@H]2O
inactive: Potency [1] | Potency [2] | Potency [3]

CC(=O)OC1CC2(C)C(CCC(C)C23Cc2c(O)cc4c(c2O3)CNC4=O)C(C)(C)C1O (centres undefined)
inactive: Potency [1] | Potency [2] | Potency [3]

O=C(NC1CCN(CC(F)(F)F)CC1)c1ccc(-c2cccc(F)c2)nc1
inactive: Potency [1] | Potency [2] | Potency [3]

COC1CC(O[C@H]2CC[C@@]3(C)C(=CC[C@]4(O)C3[C@H](O)[C@@H](O)[C@]3(C)[C@@H]([C@H](C)O)CC[C@@]34O)C2)OC(C)C1OC1CC(OC)C(OC2CC(OC)C(OC3OC(C)C(OC4OC(CO)C(O)C(O)C4O)C(OC)C3O)C(C)O2)C(C)O1 (some centres undefined)
inactive: Potency [1] | activity change, negative = viability loss [2] 1.87% [at 9.23 µM] | activity change, negative = cell killing [3] -2.18% [at 9.23 µM]

O=C(O)Cc1cn([C@@H]2OC[C@@H](O[C@@H]3O[C@H](CO)[C@@H](O)[C@H](O)[C@H]3O)[C@H](O)[C@H]2O[C@@H]2O[C@H](CO)[C@@H](O)[C@H](O)[C@H]2O)c2ccccc12
inactive: Potency [1] | Potency [2] | Potency [3]

C=C1CCC2[C@](C)(CCC[C@]2(C)C(=O)O)[C@H]1CC/C(C)=C/C(=O)OC (some centres undefined)
inactive: Potency [1] | Potency [2] | Potency [3]

CC(=O)OC1(C)CC(O)C2(O)C=COC(OC3OC(CO)C(O)C(O)C3O)C12 (centres undefined)
inactive: Potency [1] | Potency [2] | Potency [3]

C/C=C/C=C/C=C/C(=O)N(C)C(C(=O)NC(C)C(=O)N1CCCC1C(N)=O)C(C)C (centres undefined)
inactive: Potency [1] | Potency [2] | Potency [3]

CC(=O)C1CCC(=O)N1Cc1ccccc1 (centres undefined)
inactive: Potency [1] | Potency [2] | Potency [3]

C[C@@H]1C[C@H]2OC(=O)[C@@]3(C)CCC[C@](C)(C23)[C@@]1(O)CCC1=CC(=O)OC1O (some centres undefined)
inactive: Potency [1] | Potency [2] | Potency [3]

CC1(C)C[C@H](O)C[C@@]2(C)[C@H]1[C@H](O)C=C1COC(=O)[C@@]12O
inactive: Potency [1] | Potency [2] | Potency [3]

C/C=C(\C)C(=O)OC[C@H]1O[C@@H](O[C@H]2[C@@H](O[C@H]3O[C@H](COC(=O)/C(C)=C/C)[C@@H](O)[C@H](O)[C@H]3O[C@@H]3O[C@H](COC(=O)/C(C)=C/C)[C@@H](O)[C@H](OC(=O)/C(C)=C/C)[C@H]3O)O[C@H](COC(=O)/C(C)=C/C)[C@@H](O)[C@@H]2O)[C@H](O)[C@@H](O)[C@@H]1O
inactive: Potency [1] | activity change, negative = viability loss [2] -1.81% [at 9.23 µM] | activity change, negative = cell killing [3] -6.87% [at 9.23 µM]

CC(=O)OC[C@@]12C(=O)C[C@@H](C)[C@]3(C[C@@H](c4ccoc4)OC3=O)[C@H]1CC[C@H](OC(C)=O)[C@]21CO1
inactive: Potency [1] | Potency [2] | Potency [3]

COc1cc(/C=C/C(=O)OC[C@H]2O[C@@H](OC3OC=C(C(=O)O)C4C(O)CC(C)(O)C34)[C@H](O)[C@@H](O)[C@@H]2O)cc(OC)c1O (some centres undefined)
inactive: Potency [1] | Potency [2] | Potency [3]

C=C1C2CCC3CC2(CC(O)C2(O)C1CC(OC1OC(CO)C(O)C(O)C1O)C2(C)C)CC3(C)O (centres undefined)
inactive: Potency [1] | Potency [2] | Potency [3]

COc1cc(C(C)=O)ccc1O[C@@H]1O[C@H](CO[C@@H]2OC[C@@H](O)[C@H](O)[C@H]2O)[C@@H](O)[C@H](O)[C@H]1O
inactive: Potency [1] | Potency [2] | Potency [3]

CC(=O)O[C@H]1C[C@@H](O)C(C)(C)C2C[C@@H](OC(C)=O)[C@@]3(C)C4=CCC(C(CO)CC(O)C5OC5(C)C)[C@]4(C)CCC3[C@]21C (some centres undefined)
inactive: Potency [1] | Potency [2] | Potency [3]

C=C1CCC(OC(C)=O)C2(C)CC3OC(=O)C(C)=C3CC12 (centres undefined)
inactive: Potency [1] | Potency [2] | Potency [3]

CC1=C2C(=O)C=C(CO)C2C2OC(=O)C(CS(=O)(=O)O)C2C(OC(=O)Cc2ccc(O)cc2)C1 (centres undefined)
inactive: Potency [1] | Potency [2] | Potency [3]

Cc1occc(=O)c1O[C@@H]1O[C@H](CO[C@@H]2OC[C@](O)(CO)[C@H]2O)[C@@H](O)[C@H](O)[C@H]1O
inactive: Potency [1] | Potency [2] | Potency [3]

CC1=C2C(=O)C=C(CO[C@@H]3O[C@H](CO)[C@@H](O)[C@H](O)[C@H]3O)[C@@H]2[C@H]2OC(=O)[C@H](C)[C@@H]2[C@@H](O)C1
inactive: Potency [1] | Potency [2] | Potency [3]

O=C(OC[C@H]1O[C@@H](Oc2ccccc2CO)[C@H](O)[C@@H](O)[C@@H]1O)c1ccccc1
inactive: Potency [1] | Potency [2] | Potency [3]

CN(C)CC(c1ccc(O)cc1)C1(O)CCCCC1 (centres undefined)
inactive: Potency [1] | Potency [2] | Potency [3]

Cc1cc(CO)c(O)c(C(=O)CC2CC(=O)NC(=O)C2)c1
inactive: Potency [1] | Potency [2] | Potency [3]

CC(=O)OC1C(C)C2C(OC3OC(CO)C(O)C(O)C3O)OC=C(C(=O)O)C2C1OC(=O)c1ccccc1 (centres undefined)
inactive: Potency [1] | Potency [2] | Potency [3]

CC(=O)O[C@@H]1C(O)C[C@@]2(C)C(CC[C@@H](C)C23Cc2c(O)cc4c(c2O3)CNC4=O)C1(C)C (some centres undefined)
inactive: Potency [1] | Potency [2] | Potency [3]

C=C1[C@H](OC(C)=O)[C@H]2[C@@H](OC(C)=O)C(C)C[C@]2(OC(C)=O)C(=O)[C@H](C)/C=C/C(C)(C)C(=O)[C@H](OC(=O)C(C)C)[C@H]1OC(C)=O (some centres undefined)
inactive: Potency [1] | Potency [2] | Potency [3]

C=C1CC[C@@H]2[C@@](C)(CO[C@@H]3O[C@H](CO)[C@@H](O)[C@H](O)[C@H]3O)[C@H](O)CC[C@@]2(C)[C@@H]1CC/C(C)=C/CO[C@@H]1O[C@H](CO)[C@@H](O)[C@H](O)[C@H]1O
inactive: Potency [1] | Potency [2] | Potency [3]
